In PubChem BioAssay AID2732 (Emory University Molecular Libraries Screening Center, 2010) one finds inhibition data, which are given here for 61 compounds.

Structures are written as SMILES. About 8,200 (3.7%) of roughly 220,000 compounds were called active.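 Rule for the calls: active = compounds that reduced the stress-induced luciferase reporter signal by more than about 70% of percent inhibition (limit read from the data); inactive = the rest.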 What follows is part of a selection rich in actives, with near analogues and random picks from the rest.

This test is described as follows: blockers of ER-stress CHOP reporter expression – cell-based, unfolded protein response, luciferase reporter, primary screen (AID 2732).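 Note: 0% = tunicamycin plus vehicle and 100% = wells without tunicamycin.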 The note with it: CHO-K1 CHOP-promoter luciferase, tunicamycin-induced, 15-18 h; at 10 µM; hits give high values.
One may read the inhibition as the drop in the measured response relative to a control, in per cent. As to `CN(C(=O)Nc1ccc(Cl)cc1)n1cnc2ccccc2c1=O`, the inhibition is 20.1% (inactive).
Then `O=C(Nc1cccc(C(F)(F)F)c1)c1cnccn1`, with -10.5% (inactive); and `CC(CC(=O)Nc1cc(C(F)(F)F)ccc1Cl)c1ccccc1` (stereo unspecified), with 54.4% (inactive); and `COc1cc(SC#N)ccc1N=Cc1c(C)[nH]n(-c2ccc(C)cc2)c1=O`, with 107% (active).
With `COc1ccc(Cl)cc1CSc1ncn[nH]1`, the inhibition was -7.32% (inactive).
In the case of `CC(C)COC(=O)n1c(=O)oc2ccc(S(=O)(=O)N3CCCCC3)cc21` it was 11.3% (inactive).
Turning to `CCOc1ccc2c(c1)C(c1ccc(C)cc1)=NNC(c1ccc(C)cc1)=N2`, the inhibition was 37.2% (inactive).
As to `O=C(NCCCc1ccccc1)C1CCC(CNc2c(N3CCCCC3)c(=O)c2=O)CC1` (stereo unspecified), the inhibition was 0.92% (inactive).
For the compound `O=C(NC(=O)c1ccccc1N1CCCCC1)Nc1ccc(Br)cc1`, the inhibition was -4.77% (inactive).
Consider `CCOC(=O)c1c(N)sc2c1CCCC2=O`, for which the inhibition is 4.68% (inactive).
`CC(C)(C)c1ccc(/C=C2\Oc3c(ccc(O)c3CN3CCN(CCO)CC3)C2=O)cc1`: the inhibition was -15.1% (inactive).
Turning to `O=C(O)COc1ccc(-c2nccc(-c3cccs3)n2)cc1`, the inhibition is 73.8% (active).
Regarding `CCc1nc(NCCO)c(C#N)c2c1CCCC2`, the inhibition was 17.2% (inactive).
Regarding `COc1ccc(C(CCN(Cc2ccc(OC)c(OC)c2)C(=O)CCl)c2ccccc2)cc1` (stereo unspecified), the inhibition was 106% (active).
Turning to `C/C(Cc1ccccc1)=N\NC(=O)CNC(=O)c1ccc2c(c1)OCCO2`, the inhibition is 14.9% (inactive).
Regarding `CC(C)S(=O)(=O)c1csc(NC(=O)Nc2ccc(Cl)cc2)c1Cl`, the inhibition is -24.8% (inactive).
For `Fc1c(F)c(C(F)(F)F)c(F)c(F)c1N1CCN(c2ccc3nnc(C(F)(F)F)n3n2)CC1`, the inhibition is 72.7% (active).
In the case of `O=C(CCl)Nc1cccc(CP(=O)(c2ccccc2)c2ccccc2)c1`, the inhibition is -134% (inactive).
With `NNC(=O)COc1ccc(C2SCCS2)cc1`, the inhibition was 18.6% (inactive).
Turning to `O=C(/C=C/Nc1ccc(S(=O)(=O)Nc2cnc3ccccc3n2)cc1)c1cccnc1`, the inhibition is 12.4% (inactive).
Take `O=C(Nc1cccnc1Oc1ncnc2cc(Cl)ccc12)c1ccc(F)cc1`: the inhibition was -24.4% (inactive).
Regarding `COC(=O)c1c(C)oc(C)c1S(=O)(=O)Nc1ccc(C(C)C)cc1`, the inhibition was 8.63% (inactive).
For the compound `Cc1ccc(-n2ncc3c2ncn2nc(-c4ccco4)nc32)c(C)c1`, the inhibition was 105% (active).
As for `C=CCNC(=O)c1sc(SC)cc1-c1ccc(Cl)cc1`, the inhibition was 72.1% (active).
As to `C=CCNC(=S)N/N=C/c1ccc(C)s1`, the inhibition was -20% (inactive).
As for `Cc1ccc(Oc2cc(NC(=O)CCCn3nc(C)c([N+](=O)[O-])c3C)cc([N+](=O)[O-])c2)cc1`, the inhibition is 71.1% (active).
Turning to `CCN1CCN(C(c2cccnc2)c2cc(Cl)c3cccnc3c2O)CC1` (stereo unspecified), the inhibition is -101% (inactive).
In the case of `O=c1c(-c2ccc(Cl)cc2)[n+]([O-])c2ccccc2n1OCc1nc2ccccc2[nH]1`, the inhibition was 11.1% (inactive).
On to `Cc1nc2ccccc2nc1N/N=C/c1ccc(O)cc1O`, for which the inhibition is 74.5% (active).
Then `Cn1nc(C(C)(C)C)c(NC(=O)c2sccc2Cl)c1C(C)(C)C`, with 3.22% (inactive); and `Cc1nnc(C)c2c(C)n(N)c(C)c12`, with 13.9% (inactive).
Turning to `Cc1cccc(N(CC(=O)N=Nc2c(O)[nH]c3ccccc23)S(C)(=O)=O)c1C`, the inhibition was 27% (inactive).
In the case of `CC(NC(=S)NNS(=O)(=O)c1ccc(C(C)(C)C)cc1)c1ccccc1` (stereo unspecified) it was 51.7% (inactive).
Consider `O=C(O)CCCCCCCCCC[n+]1ccccc1`, for which the inhibition was -11.5% (inactive).
Consider `O=S(=O)(c1cccc(-c2nnc3n2CCCCC3)c1)N1CCOCC1`, for which the inhibition was 7.35% (inactive).
In the case of `Cc1cc(C)cc(OCc2nnc(SCC(=O)OC3CCCCC3)o2)c1`, the inhibition is 25.7% (inactive).
Then `C[C@H](NC(=O)OC(C)(C)C)c1nnc(SCC(N)=O)o1`, with 26.6% (inactive); and `CCOc1ccc(N=C2NC(=O)S/C2=C\c2ccc(O)cc2)cc1`, with 64.1% (inactive).
On to `O=c1c2ccccc2c(-c2ccc(F)cc2)nn1-c1ccc(C(F)(F)F)cc1`, for which the inhibition was 75.1% (active).
As to `COc1cc([N+](=O)[O-])ccc1NC(=O)CN1CCCC1`, the inhibition was -4.65% (inactive).
As to `COC(=O)C1=C(C)N(C)C(=S)NC1c1ccccc1` (stereo unspecified), the inhibition was -6.17% (inactive).
For the compound `Nc1ccccc1C(=O)NC1CCCCNC1=O` (stereo unspecified), the inhibition is 13.6% (inactive).
For the compound `Nc1ccccc1Sc1cc(Cl)nnc1Cl`, the inhibition is 20% (inactive).
Consider `Nc1nonc1-c1nc2ccccc2n1Cc1ccc(F)cc1`, for which the inhibition is 84.3% (active).
In the case of `NC(=O)c1ccc(-c2csnn2)cc1` it was 9.46% (inactive).
Turning to `CSc1nc(-c2ccco2)nn1C(=O)CCc1ccccc1`, the inhibition was 37.2% (inactive).
`NS(=O)(=O)c1ccc(NC2=CC(c3ccc(F)cc3)N(c3ccc(S(N)(=O)=O)cc3)C2=O)cc1` (stereo unspecified): the inhibition was -15.2% (inactive).
Regarding `CC(=O)OCCOCn1cnn2c(=O)c(Br)c(C)nc12`, the inhibition is 7.79% (inactive).
In the case of `CC(C)(C)C(=O)OCc1nc(-c2ccc(O)c(O)c2)cs1` it was -105% (inactive).
As for `CN(c1ccccc1)S(=O)(=O)c1ccc(Cl)c(C(=O)OCC(N)=O)c1`, the inhibition is 7.63% (inactive).
Consider `Cc1cccc(N2CCN(C(=O)c3ccccc3NC(=O)C3CCCCC3C(=O)O)CC2)c1` (stereo unspecified), for which the inhibition is 13.9% (inactive).
In the case of `O=C(O)CCC(=O)Nc1nc2ccc([N+](=O)[O-])cc2s1` it was -7.8% (inactive).
Take `COCCCNC(=O)C1CCN(c2ccc(N3CCOCC3)nn2)CC1`: the inhibition was -10.8% (inactive).
In the case of `CCOC(=O)N1CCN(C(=O)c2ccc(S(=O)(=O)c3ccc(C)cc3)c(NC(C)=O)c2)CC1`, the inhibition was 33.2% (inactive).
On to `Cc1c([N+](=O)[O-])c(N)nn1C`, for which the inhibition was 4.08% (inactive).
In the case of `S=c1nc2ccccc2c2nc(-c3cccnc3)[nH]n12` it was -22.9% (inactive); in that of `CCCCCOc1ccc(/C=C/C(=O)NCCc2nc3ccccc3[nH]2)cc1OC`, 70.7% (active); in that of `CCOc1ccc(C2c3[nH]c4ccccc4c3CCN2Cc2cccn2-c2ncccn2)cc1` (stereo unspecified), -20% (inactive).
As to `CCNc1nc(NCC)nc(N/N=C/c2ccc(O)c(OC)c2)n1`, the inhibition was -5.61% (inactive).
In the case of `Cc1ccc(F)cc1NC(=O)N1CCCN(c2ccc(C(F)(F)F)cn2)CC1`, the inhibition was 1.83% (inactive).
For the compound `NC(=O)C1=C[C@@H](c2csc3ccccc23)C[C@@H](OCc2ccc(CO)cc2)O1`, the inhibition was 36.3% (inactive).
